Only some compounds are listed: those with a hit (about 4.5% of all), similar ones and a draw of the others.
Rtt109 HAT inh: inhibitors of Candida albicans Rtt109/Vps75 histone acetyltransferase. inhibition, % at 34.9 µM. AID 540336. actives 0.16% (n = 330,000). purified Rtt109/Vps75, ThioGlo CoA-SH fluorescence, 4 h. Q5AAJ8;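 active means inhibition of at least 50% in every replicate; inconclusive means best replicate reaches 50% inhibition but some replicates fall short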
ALR inh: blocks human ALR sulfhydryl oxidase activity; P55789; purified ALR, DTT oxidation, H2O2 HRP-luminol luminescence; inhibition, % (test concentration not listed); actives 3.8% (n = 290,000); AID 485317;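 active means mean replicate inhibition above about 79%, with every replicate also reaching it, limit read from the data; inconclusive means only one of the two criteria met; inactive means mean below limit and not every replicate reaching it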
HDAC3 inhib: inhibitors of human histone deacetylase 3; inhibition, % at 8.3 µM; recombinant HDAC3, fluorogenic peptide/trypsin coupled, fluorescence; O15379; AID 2718; actives 0.15% (n = 320,000); in the data active means inhibition above about 26%, passing the limit was not always enough; inconclusive means no clear call, values can overlap the other calls
Efflux pump mplx: antifungal efflux pump inhibition, Nile Red retention | S. cerevisiae Candida pump triplex | inhibition, % at 10 µM | actives 0.44% (n = 330,000) | AID 485275;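 active means plate passing quality check with inhibition over a set limit, or well fluorescence over plate mean plus 4 SD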;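 further: Nile Red retained in pooled yeast measured as flow cytometry median fluorescence; 0% = buffer negative control and 100% = Enniatin B positive control; higher means more Nile Red kept so more efflux inhibition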
GRK2 aptamer HTS: blocks RNA aptamer binding to human GRK2; actives 0.59% (n = 330,000); P25098; bead flow cytometry, FAM-aptamer displacement from GRK2; AID 488847; inhibition of aptamer binding, % at 10 µM;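 active means inhibition of aptamer binding above 40%, roughly 3 SD of noise, on plates passing a quality check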;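 further: median bead fluorescence of bound FAM aptamer so fluorescent compounds give negative values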
Target sequence (P25098 whole entry, looked up): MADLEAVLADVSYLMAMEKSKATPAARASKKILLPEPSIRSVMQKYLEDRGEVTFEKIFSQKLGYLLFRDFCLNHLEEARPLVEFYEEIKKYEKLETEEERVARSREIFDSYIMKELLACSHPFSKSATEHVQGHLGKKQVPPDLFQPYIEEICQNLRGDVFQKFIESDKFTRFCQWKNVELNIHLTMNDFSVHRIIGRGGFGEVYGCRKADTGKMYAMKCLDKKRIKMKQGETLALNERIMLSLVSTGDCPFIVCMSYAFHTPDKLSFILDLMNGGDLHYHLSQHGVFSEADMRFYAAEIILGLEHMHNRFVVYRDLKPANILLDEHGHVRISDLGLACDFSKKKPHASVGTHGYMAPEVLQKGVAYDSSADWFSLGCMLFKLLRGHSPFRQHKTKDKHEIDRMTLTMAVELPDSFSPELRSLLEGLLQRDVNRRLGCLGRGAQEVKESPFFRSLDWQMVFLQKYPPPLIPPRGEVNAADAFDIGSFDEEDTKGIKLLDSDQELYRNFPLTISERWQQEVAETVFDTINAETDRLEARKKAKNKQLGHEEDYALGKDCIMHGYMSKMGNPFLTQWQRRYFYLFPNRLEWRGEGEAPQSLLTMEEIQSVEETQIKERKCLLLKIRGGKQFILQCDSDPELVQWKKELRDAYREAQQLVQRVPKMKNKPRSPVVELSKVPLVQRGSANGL
Rce1 inhib: blocks yeast Ras-converting enzyme. Q03530. yeast membranes, quenched prenylated peptide cleavage fluorescence. calls only. actives 0.27% (n = 290,000);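 active means fall in fluorescence gain of 50% or more versus controls, with final raw signal at or below 3038400; inconclusive means same 50% fall but final raw signal above 3038400; inactive means fall in fluorescence gain under 50%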;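 further: plate controls were neutral control wells for no effect and wells lacking membranes for full effect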
* = called active by the depositor; i = inactive; ? = inconclusive; nt = not tested or not shown; + = active, no number.

SMILES	Rtt109 HAT inh	ALR inh	HDAC3 inhib	Efflux pump mplx	GRK2 aptamer HTS	Rce1 inhib
CC(/C=N/n1c(-c2ccc(C)cc2)n[nH]c1=S)=C\c1ccco1	7.6	97.1*	2.4	0.1	3.0	i
COc1ccc(N(C)S(=O)(=O)c2cccc(C(=O)Nc3cccc(C(=O)NC4CC4)c3)c2)cc1	1.0	94.0*	1.8	0.0	1.0	nt
O=C(NCC(c1cccnc1)N1CCN(c2ccc(F)cc2)CC1)c1ccc2c(c1)OCO2 (stereo not drawn)	8.1	48.0	7.0	0.1	0.0	i
CSc1sc(C(=O)N(C)C)c2c1S(=O)(=O)N(C)c1ccccc1-2	-6.9	-7.4	2.4	-0.1	0.0	i
CN(C)c1ccc(/C=C2\CCCCC2=O)cc1	-5.6	91.5*	13.1	0.1	0.0	i
COCCN(C(=O)COC(=O)CCc1c[nH]c2ccccc12)c1c(N)n(Cc2ccccc2)c(=O)[nH]c1=O	8.4	22.7	-6.1	-0.1	0.0	i
N#CC(C#N)=Cc1cc2ccccc2nc1N1CCOCC1	-0.2	95.1*	7.6	0.2	4.0	i
O=[N+]([O-])c1ccccc1/C=N/n1c(C2CCCCC2)n[nH]c1=S	19.8	96.6*	10.9	-0.1	2.0	i
COc1ccc2nc(C)cc(SCC(=O)N/N=C/c3ccc(O)c(O)c3)c2c1	?	88.3*	-0.2	0.0	2.0	i
CC(C(=O)NCC(=O)Nc1ccc(F)c(F)c1F)N1CCN(c2ccc(O)cc2)CC1 (stereo not drawn)	6.1	99.1*	-0.9	-0.3	0.0	nt
Nc1ccc(NC(=O)NC2CCCCC2)cc1	-0.7	99.1*	2.1	-0.2	0.0	i
S=c1nc(-c2cc(Cl)cc(Cl)c2)[nH][nH]1	-8.6	98.2*	3.0	-0.1	0.0	i
C=CCOc1ccc(CNc2ccc3[nH]c(=O)[nH]c3c2)cc1	-10.9	99.4*	0.3	-0.1	0.0	i
COc1ccc(CCN2C(=O)CSC2=Nc2ccc(C(C)C)cc2)cc1OC	10.2	nt	5.5	0.2	3.0	i
CCN(CC)S(=O)(=O)c1cccc(-c2n[nH]c(=S)n2/N=C/c2ccc(OC)cc2)c1	-1.9	nt	?	-0.1	5.0	i
N#Cc1ccccc1OCC(=O)OCC(=O)NC1CCS(=O)(=O)C1 (stereo not drawn)	17.4	0.3	6.8	-0.2	0.0	nt
CCOC(=O)C1=C(C)Nc2ccccc2S1	51.4*	10.4	2.5	-0.1	1.0	i
Cc1c(C)c2ccc(OCC(=O)N[C@@H](Cc3ccccc3)C(=O)O)cc2oc1=O	5.5	11.2	-48.8	0.1	0.0	i
COc1ccc(C(=O)CSc2nnc(Cn3cnc4ccccc43)o2)cc1	-5.7	-40.8	9.0	-0.1	22.0	i
CCSc1nnc(NC(=O)CSc2sc3c(O)cc(=O)[nH]c3c2C#N)s1	-34.9	69.8	4.5	0.5	8.0	i
COc1ccc(-c2nc(CSCC(=O)NCCCN3CCCC3=O)c(C)o2)cc1	-10.0	96.5*	3.8	0.1	0.0	i
CC(C)(C)Sc1ccccc1S(=O)(=O)C(C)(C)C	-9.5	nt	0.7	0.0	0.0	i
Cc1ccc(Nc2nc3ccccc3c(=O)[nH]2)cc1C	4.3	7.9	-2.6	0.1	0.0	i
COc1ccc(N2CCN(C(=O)Cc3ccc(C)cc3)CC2)cc1	-1.8	79.6*	3.1	-0.1	1.0	i
CCCCSCCCNC(=O)CS(=O)Cc1nc(-c2cccc(C)c2)oc1C (stereo not drawn)	0.0	98.8*	-0.8	0.0	4.0	i
SMILES	Rtt109 HAT inh	ALR inh	HDAC3 inhib	Efflux pump mplx	GRK2 aptamer HTS	Rce1 inhib
CCOC(=O)C1=C(C)c2ccccc2OC1(C(=O)OCC)C(C)C (stereo not drawn)	-11.5	nt	nt	0.1	0.0	nt
COc1ccc(NC(=O)CN(C)C(C)C(=O)NC(=O)NC2CCCCC2)cc1 (stereo not drawn)	16.9	-4.5	3.6	0.2	3.0	nt
C=CCn1c(SCc2cc(=O)n3ccsc3n2)nc2cc(Cl)ccc2c1=O	-8.8	2.1	3.3	0.0	0.0	i
O=[N+]([O-])c1cccc(CN2C[C@@]34C=C[C@@H](C[C@@H]3S2(=O)=O)O4)c1	-9.3	96.0*	5.5	-0.1	0.0	i
O=C(CCS(=O)(=O)c1ccccc1Cl)NC1CCCCCC1	-6.3	8.4	-1.5	-0.1	0.0	nt
Cc1cn(-c2cc(NC(=O)c3ccc(C)c(NC(=O)c4cccc(-c5cn[nH]c(=O)c5)c4)c3)cc(C(F)(F)F)c2)cn1	5.6	-18.0	7.3	-0.1	0.0	i
O=C(COC(=O)C12CC3CC(CC(Br)(C3)C1)C2)Nc1c(F)cccc1F	3.3	25.8	2.0	-0.1	0.0	nt
Cc1ccc(C(=O)Oc2cc(N)n(S(=O)(=O)c3ccc(C)cc3)n2)cc1	4.9	nt	2.0	-0.1	3.0	i
COc1ccc(C(=O)NCc2cccnc2)cc1OC	-0.1	-5.7	1.9	-0.1	0.0	i
COc1ccccc1-c1cc(C(=O)Nc2c(C)n(C)n(-c3ccccc3)c2=O)no1	2.8	96.9*	11.4	0.0	3.0	i
COC(=O)Cc1c(O)ccn(Cc2ccc3c(c2)OCO3)c1=O	-2.0	-14.5	3.1	0.5	0.0	i
CCN(C(=O)CN1CCCc2cc(C)ccc21)c1c(N)n(Cc2ccccc2)c(=O)[nH]c1=O	0.1	nt	nt	nt	nt	nt
Cc1cc2nc(-c3ccc(SCc4ccc(C(=O)O)cc4)nc3)[nH]c2cc1C	-8.3	98.7*	-4.9	0.0	0.0	i
COc1ccccc1CC(=O)c1ccccc1OC	7.2	nt	nt	nt	nt	nt
Cc1ccc(-c2cn3c(=S)[nH]nc3s2)cc1	-0.6	86.1*	9.4	0.0	4.0	i
CC(=O)N1CCN(S(=O)(=O)c2cccc(C(=O)NNC(=O)c3ccc(Br)cc3)c2)CC1	2.7	nt	nt	nt	nt	nt
COc1ccccc1N=c1oc2c(OC)cccc2cc1C(=O)NCc1ccco1	-8.1	85.9*	-8.0	0.3	0.0	i
CCCCc1nnc(NC(=O)c2ccc3[nH]c(=O)c(=O)[nH]c3c2)s1	6.3	-5.4	-0.1	0.5	0.0	i
O=C(NCC(c1ccco1)N1CCc2ccccc21)c1c(F)cccc1F (stereo not drawn)	-7.3	28.5	-2.2	0.0	0.0	i
CCC(C)NC(=O)CS(=O)Cc1nc(-c2cccc(C)c2)oc1C (stereo not drawn)	-1.9	98.0*	4.5	0.0	0.0	i
O=C(c1nc(-c2ccccc2)n(-c2ccccc2)n1)N1CCCCCC1	-8.7	-0.4	-1.9	0.1	0.0	i
Cc1ccccc1NCCC(=O)Nc1ccc(F)cc1	-10.1	99.0*	-3.6	0.1	1.0	i
COc1cc(CNc2ccc3c(c2)OCCO3)ccc1OCC(N)=O	-7.0	99.5*	3.0	0.0	0.0	i
COCCn1nnnc1C(CC(C)C)N1CCN(c2ccccc2)CC1 (stereo not drawn)	-1.9	93.3*	-0.9	0.0	0.0	i
CCn1cc(SCC(=O)Nc2cc(C)on2)c2ccccc21	-8.1	95.1*	nt	0.2	0.0	i

Source: PubChem BioAssay (several laboratories)
